Inconclusive results are not listed. A call without a number means that no potency is given here. Values without a mark were called inactive. Activity calls are given as the source filed them. Calls come from the whole dose curve.

We go through 40 compounds from PubChem BioAssay (Tox21).

The experiment in a line: p53 small molecule agonists, cell-based qHTS assay: qHTS cell viability counter screen (AID 1963581). Note: nearly all actives have a fitted effect of over 45% in size. Particulars: p53RE-bla HCT-116 viability, ATP luminescence, 16 h; series mostly up to 66 µM; activity change, negative = cytotoxicity: at the top concentration. From the text: National Center for Advancing Translational Sciences [NCATS]
Division of Preclinical Innovation [DPI]
U.S. Environmental Protection Agency [EPA]
National Institutes of Environmental Health Sciences [NIEHS]
National Toxicology Program [NTP]
U.S. Food and Drug Administration [FDA]
p53, a tumor suppressor protein, is activated following cellular insult, including DNA damage and other cellular stresses. The activation of p53 regulates cell fate by inducing DNA repair, cell cycle arrest, apoptosis, or cellular senescence. The activation of p53, therefore, is a good indicator of DNA damage and other cellular stresses. The CellSensor p53RE-bla HCT-116 cell line (Invitrogen) contains a stably integrated beta-lactamase reporter gene under control of the p53 response elements. The activation of the reporter gene under culture conditions can be detected by fluorescence intensity. This cell line was used to screen the Tox21 compound library in a 1536-well plate format and to identify agonists that activate the p53 signaling pathway. The cytotoxicity of the Tox21 compound library against the p53 RE-bla HCT-116 cell line was tested in parallel by measuring the intra cellular ATP content in the same wells.
Tox21 Assay Protocol Summary:
The p53RE-bla cells were dispensed at 4,000 cells/5 ul/well in 1536-well black wall/clear bottom plates using a Multidrop dispenser. After the assay plates were incubated at a 37 C/5% CO2 incubator for 5 hours, 23 nL of compounds dissolved in DMSO, positive controls or DMSO only was transferred to the assay plate by a pin tool. The plates were incubated at 37 C for 16 hours. After 1 uL of LiveBLAzerTM B/G FRET substrate was added using a Flying Reagent Dispenser, the plates were incubated at room temperature for 2 hours, and fluorescence intensity was measured by an Envision plate reader. For cell viability readout that measures cytotoxicity, 4 ul/well of CellTiter-Glo reagent was added into the assay plates using a Flying Reagent Dispenser. After 30 min incubation at room temperature, the luminescence intensity in the plates was measured using a ViewLux plate reader.
A general note: In qHTS, concentration-response curves come from the screen itself.
Regarding `Nc1ccc(Cl)c(Cl)c1`, the Potency result was “inactive”.
On the same count and under the same terms, with `C=CC(=O)OCCO` the entry was “inactive”; with `C#C[C@]1(O)CC[C@H]2[C@@H]3CCC4=CC(=O)CC[C@]4(C)[C@H]3CC[C@@]21C`, “inactive”.
Turning to `Cn1c(N)nc2c3cccnc3ccc21`, the “activity change, negative = cytotoxicity” value is 0%.
`CC(C)(C)C(O)(CCc1ccc(Cl)cc1)Cn1cncn1` (stereo not given): the Potency result is “inactive”.
Take `Cc1coc2c1CCC(C)C2` (stereo not given): the “activity change, negative = cytotoxicity” value is 0%.
Take `O=[N+]([O-])c1c(Cl)c(Cl)c(Cl)c(Cl)c1Cl`: the “activity change, negative = cytotoxicity” value was 2.62%.
Still for that read-out and setting: with `CCCC[N+]1(C)CCCC1` (tested in a mixture with another compound) the figure was 2.79%.
On the same count and under the same terms, the value for `CCOC(=O)c1cncn1C(C)c1ccccc1` (stereo not given) was -10.5% [at 30.3 µM].
For `Nc1c(Cl)c(Cl)nc(C(=O)O)c1Cl`, the Potency entry is “inactive”.
On to `CCn1cc[n+](C)c1`, for which the Potency result was “inactive”.
As to `COC(C)(C)CCCC(C)C/C=C/C(C)=C/C(=O)OC(C)C` (stereo not given), the Potency entry is “inactive”.
As to `CCC(Br)(CC)C(=O)NC(N)=O`, the “activity change, negative = cytotoxicity” value was 1.53%.
For the compound `COC(=O)c1sccc1S(=O)(=O)NC(=O)Nc1nc(C)nc(OC)n1`, the Potency entry was “inactive”.
The same measure, in the same setting: the value for `Clc1ccccc1Cl` was “inactive”.
Still for that read-out and setting: the value for `N#CC(c1ccccc1)c1ccccc1` was “inactive”.
Same read-out and setting: with `O=C(O)CCl` the entry was “inactive”; with `Oc1cccc2cccnc12`, “inactive”.
As for `ClC(Cl)=C(c1ccc(Cl)cc1)c1ccc(Cl)cc1`, the “activity change, negative = cytotoxicity” value is -11.8%.
For `CCCCOP(=O)(CCCC)OCCCC`, the “activity change, negative = cytotoxicity” value was 3.03%.
Still for that read-out and setting: with `CC(C)OC(=S)S` the figure was -8.98%; with `N#CCC#N`, -4.09%.
On to `N#Cc1cccc(C#N)c1`, for which the Potency result is “inactive”.
In the case of `CCOc1nc(F)cc2nc(S(=O)(=O)Nc3c(Cl)cccc3Cl)nn12`, the “activity change, negative = cytotoxicity” value was -0.469%.
`NCCc1ccc(O)cc1`: the Potency result was “inactive”.
Consider `O=C=NC1CCCCC1`, for which the “activity change, negative = cytotoxicity” value is 7.7%.
Take `ClC1=C(Cl)[C@]2(Cl)[C@@H]3[C@@H](Cl)[C@@H](Cl)C[C@@H]3[C@@]1(Cl)C2(Cl)Cl`: the “activity change, negative = cytotoxicity” value is 0.764%.
With `COC(=O)c1ccccc1N`, the Potency result is “inactive”.
With `CNC(=O)NC(O)C(Cl)(Cl)Cl` (stereo not given), the “activity change, negative = cytotoxicity” value is 9.92% [at 30.3 µM].
Take `COC(=O)c1c(C(F)F)nc(C(F)(F)F)c(C2=NCCS2)c1CC(C)C`: the “activity change, negative = cytotoxicity” value was 10.6%.
On the same count and under the same terms, the value for `CC1CC(CC2CCC(N)C(C)C2)CCC1N` (stereo not given) was -1.28%; that for `O=[N+]([O-])c1ccc(CBr)cc1` was 0.331%.
With `COC(=O)NS(=O)(=O)c1ccc(N)cc1`, the Potency result is “inactive”.
Take `CN(C)C(=S)S`: the “activity change, negative = cytotoxicity” value was 13.1% [at 30.3 µM].
`CCCCCCCCCCn1cc[n+](C)c1`: the Potency result is “inactive”.
Turning to `C1CCC(NC2CCCCC2)CC1`, the Potency entry was “inactive”.
Regarding `O=[N+]([O-])c1cc(Cl)c(Cl)c(Cl)c1`, the “activity change, negative = cytotoxicity” value was 0%.
For `O=C(O)C(Br)Br`, the Potency entry was “inactive”.
Still for that read-out and setting: with `CCNCC` the entry was “inactive”.
For `CCCCC1C(=O)NC(=O)N(C2CCCCC2)C1=O` (stereo not given), the “activity change, negative = cytotoxicity” value was 18% [at 30.3 µM].
